This note sets out measurements from ChEMBL document CHEMBL4513216, “Probing the Open Global Health Chemical Diversity Library for Multistage-Active Starting Points for Next-Generation Antimalarials” (ACS Infect Dis, 2020).

In all, about 69,000 compounds went through this assay and about 8,600 (12%) showed an effect of 50% or more. This excerpt belongs to a sample that is enriched for strong results.

This assay concerns Plasmodium berghei. The experiment in a line: Screen against P. berghei liver stage (PbLuc), transformed with Luciferase, at 10uM. The assay is classed as functional, HepG2. The conditions noted are these: tested at 10 uM.
`CCNC(=O)N(C)CCCc1n[nH]c(N)c1C#N`: the INHIBITION is reported as 40.9%. In the case of `CC(C)OCCN1CCN(c2ccc(CN(C)C)cn2)CC1`, the INHIBITION was determined as 25.4%. In the case of `CCc1cc(=O)[nH]c(-c2ccc(NCCC(C)O)nc2)n1` (stereo not given), the INHIBITION worked out at 36.9%. For `O=C(Nc1cccnc1)C1CCN(c2cc(-n3ccnc3)ncn2)CC1` the value was 31.3%; for `COc1ccc(C(=O)N2C[C@@H](c3ccccc3)[C@@H]3NCCCC[C@@H]32)cc1`, 15.9%; for `O=C1N(Cc2cccnc2)CCC12CCCN(c1ncccn1)C2` (stereo not given), 87.2%.

With `CCn1cnc(NC(=O)NCC2CCS(=O)(=O)CC2)n1`, the INHIBITION came to 4.12%. Next, `COC(=O)COn1c(SC(C)C)nc2ccccc2c1=O`: 28.3%. As to `CCN(Cc1noc(CC(C)C)n1)Cc1cc2ccc(F)cc2[nH]c1=O`, the INHIBITION is -7.65%.

With `NC(=O)c1cc(C2CCCN(C(=O)CCc3ccccn3)C2)n[nH]1` (stereo not given), the INHIBITION is listed as -19.9%.

As to `CN1CCC(Cc2cncc(-c3ccccc3C(=O)O)n2)C1` (stereo not given), the INHIBITION is reported as 56%. With `CC1c2ncc(COc3cccnc3)n2CCN1C(=O)C1=CCCC1` (stereo not given), the INHIBITION is -7.11%. For `COc1ccc(C2CCCN2C(=O)NCCn2ccnc2)cc1` (stereo not given), the INHIBITION turned out to be 21.425%. Turning to `c1cc(CN2C[C@@H]3OCCN(CC4CCCO4)[C@@H]3C2)cs1` (stereo not given in full), the INHIBITION worked out at 46.2%. For `COc1cccc2ccc(CN3CCN(c4ncccc4C)CC3)nc12` the value was 61.1%; for `Cc1ccnc(C2(C)CCCN2S(=O)(=O)c2ccccc2)n1` (stereo not given), 45.55%. Next, `Cc1ncoc1C(=O)N1CC[C@@]2(C[C@H](NS(C)(=O)=O)CCO2)C1`: 35.7%; `CCN(C)c1ccc(CNS(=O)(=O)CC2CCCO2)cc1F` (stereo not given): 24.4%. In the case of `Cc1ccc(-c2cn[nH]c2C2CCCN(c3nccc(N)n3)C2)cc1` (stereo not given), the INHIBITION was 47.2%. As for `CCCc1nnsc1C(=O)N1CCN(CC(O)c2ccco2)CC1` (stereo not given), the INHIBITION was 7.85%.

With `Cc1ccc(C(=O)N2CCCC2c2nnc3n2CCCCC3)s1` (stereo not given), the INHIBITION came to 13%.

For the compound `CC(=O)NCCc1ccc(S(=O)(=O)Nc2cc(F)ccc2C)s1`, the INHIBITION is listed as -12.2%.

As for `Cc1nn(C)c(Cl)c1C1CCCN1Cc1nnc(C2CC2)n1C` (stereo not given), the INHIBITION stood at 7.93%. On to `Cc1ncnc(N2CCCN(c3nc4ccccc4s3)CC2)c1C`, for which the INHIBITION came out at 89.6%. On to `Cc1csc(CCCNc2ccc(S(N)(=O)=O)cc2C#N)n1`, for which the INHIBITION amounted to 66.5%. Next, `CN(CCCO)C(=O)c1ccc2c(c1)nc(N1CC[C@H](O)C1)n2C`: -17.7%; `O=C(CN1CC(c2nc(C3CC3)no2)C1)NCc1ccc(F)cc1`: -50.7%; `COCC(NC1CSCCSC1)c1ccnn1C` (stereo not given): 31.2%. As to `Fc1ccc(OCC2CCCO2)c(NCc2cn3cccnc3n2)c1` (stereo not given), the INHIBITION is 59.3%. Next, `CN(C)C(CNc1c(NCc2ccco2)c(=O)c1=O)c1ccccc1` (stereo not given): 4.48%. With `CN(Cc1cnn(C)c1)C(=O)Cn1c(CS(C)(=O)=O)nc2ccccc21`, the INHIBITION is -7.11%. For `CC(C)S(=O)(=O)NCc1cccnc1Oc1ccc(F)cc1F` the value was 56.3%; for `CN(C)C(=O)Cn1cc(C(=O)N2CCCc3cccc(F)c32)nn1`, 28.6%.

As for `Cc1ccc(O)c(CNC2CCc3nc(C(C)C)nn3C2)n1` (stereo not given), the INHIBITION was 15.8%. Next, `c1cc(CN2CCc3c(nnn3CC3CC3)C2COCC2CC2)co1` (stereo not given): 27.4%. For `NC(=O)C1CCN(C(=O)c2cc(Br)ccc2-n2cnnn2)CC1` the value was 28.6%; for `Cc1ocnc1C(=O)N1CCN(CCOc2ccccc2)CC1`, 37.6%. Next, `CC(C)(C)c1coc([C@@H]2COCCN2Cc2c[nH]cn2)n1`: 62.8%; `O=C(c1ccc(-c2ccc(O)nc2)s1)N1CCSCC1`: 3.295%; `CCOC(=O)CN1CC(c2nc(-c3ccsc3)no2)C1`: 9.96%. Regarding `COCC(=O)N1CC[C@H]2C[C@H](c3nnc(C4CC4)o3)O[C@@H]2C1`, the INHIBITION is -6.3%. Next, `COc1ccc(CN(C)Cc2c(C)noc2C)c(Cl)c1OC`: 14.3%. With `Cc1nnsc1C(=O)NCc1nn(C)c2c1COCC2`, the INHIBITION was -2.09%. As to `CCOc1cc(CN2CCCC2)ccc1Oc1cccc(C#N)n1`, the INHIBITION is 47.6%. For the compound `O=C1CCC2(CCN(Cc3nccs3)CC2)CN1CCCO`, the INHIBITION is listed as -47.8%. For `c1cn(-c2cnc(C3CCNCC3)cn2)cn1` the value was 26.8%; for `CCOc1ccccc1C(C(=O)O)N(C)Cc1cc(C)[nH]n1` (stereo not given), 27.6%. In the case of `Cn1cc(CC2CCN(C(=O)NCc3cn4ccsc4n3)C2)cn1` (stereo not given), the INHIBITION came to 19.7%. For `O=C(O)c1c[nH]c2cc(NS(=O)(=O)c3ccc(Cl)cc3F)ccc12` the value was -2.19%. As to `Cn1ncc2c1CCCN(C(=O)C1CCC1)C2`, the INHIBITION is 10.855%. For `Cc1noc(C)c1CN1CCN(CCN(C)C)c2ncccc2C1` the value was 23.3%; for `CCO[C@@H]1CCN(C(=O)c2cscn2)[C@@H]1Cc1cnn(C)c1`, 37.5%.

On to `O=S(=O)(NC1=NCN(CCc2ccccc2)CN1)c1ccc(F)cc1`, for which the INHIBITION turned out to be -4.52%. `CCOc1ccc(CN2CCC(c3nc(C)cc(C)n3)C2)cc1CO` (stereo not given): the INHIBITION is on record as 44.05%. For `Cc1cc(CN(CCO)Cc2cc(Br)ccc2F)no1` the value was 37.8%; for `Cc1cnccc1NCCNC(=O)[C@H]1CNC[C@H](C(=O)N2CCCC2)C1`, 15.9%; for `Cc1nc2c(c(NC3CC3)n1)CCN(C(=O)C1(C#N)CC1)CC2`, 68.4%.

In the case of `O=C(c1cccnc1)N1CCC2(CC1)CCN(c1ccsc1)C2=O`, the INHIBITION was 16.6%. As to `O=C(c1ccc2[nH]cnc2c1)N1CCC(Oc2ccccn2)CC1`, the INHIBITION was 35.2%. Turning to `CC(C)N1CCCC2(CCN(Cc3noc(C4CCCC4)n3)C2)C1=O` (stereo not given), the INHIBITION is on record as 70.2%.

On to `c1cc(C2CCN(Cc3nc(-c4ccsc4)no3)CC2)[nH]n1`, for which the INHIBITION was 8.12%.

For `CNc1ncc(CN2CCCC2c2[nH]ncc2C(=O)N(C)C)cn1` (stereo not given), the INHIBITION was 20.2%.

For the compound `COc1ccccc1CCN1CCCC(CN(C)Cc2c[nH]c(C)n2)C1` (stereo not given), the INHIBITION came to 85.7%. Next, `O=C(CCCN1CCCCC1)NC(C(=O)O)c1ccc(Cl)cc1` (stereo not given): 6.11%. As to `COc1coc(CN2CCCC(CCc3ccc(F)c(F)c3)C2)cc1=O` (stereo not given), the INHIBITION was determined as 63.6%. For `CN(Cc1cnn(C)c1)C(=O)c1cc(C(F)(F)F)n(C)n1`, the INHIBITION came to 36.6%.

Turning to `N[C@@H](Cc1ccccc1)c1nnc(S(=O)(=O)Cc2ccc(Cl)cc2)o1`, the INHIBITION is reported as 15.4%. `CCOc1ccnc(N2CCN(C(=O)c3cn[nH]c3C)CC2)n1`: the INHIBITION is reported as -11.4%. Regarding `O=C(c1cccnc1)N1CCC2(CC1)CN(c1ccccn1)CCO2`, the INHIBITION is given as -13.2%. On to `CC(C)C(=O)NCCc1nc(-c2ccncc2)n[nH]1`, for which the INHIBITION turned out to be 28.2%.

In the case of `CCc1nc(CN2CCCN(C(=O)c3ccnc(C)n3)CC2)cs1`, the INHIBITION was 25.5%. For the compound `Cn1nccc1CNC(=O)Cn1nc(C(F)(F)F)cc1C1CC1`, the INHIBITION turned out to be 1.11%. Next, `CCC(=O)N1CCC(Cc2cnc(Nc3cnccn3)cn2)CC1`: 16.5%; `O=C1CN(Cc2occc2C(=O)NCCc2ccc(F)cc2)CCN1`: 8.41%. Next, `N#Cc1cc(F)c(N2CCC(NS(=O)(=O)c3cccs3)CC2)c(F)c1`: 62.9%; `C1CC(CN2C[C@@H]3C[C@@H](c4nnc(C5CC5)o4)O[C@@H]3C2)CCO1`: 3.58%. Regarding `C[C@@H]1CN(C(=O)c2cc(Cn3cnc4ccccc43)on2)C[C@H](C)O1`, the INHIBITION is reported as 30.5%. In the case of `Cc1noc(-c2ccnc(N3CCC(CN4CCOCC4)CC3)c2)n1`, the INHIBITION was determined as 69.4%. In the case of `Cc1cccc(-c2nc(CN3CCc4cncnc4C3)no2)c1`, the INHIBITION is -12.2%. For `CCSc1ccc(C(=O)N2CCCCC2C(=O)NC(C)(C)C)cn1` (stereo not given) the value was 29.7%; for `CC(C)c1cc(N(C)Cc2noc(C3CCCC3)n2)n2nccc2n1`, 46.4%. Next, `CCOc1cccc2c1OCC(C(=O)NS(=O)(=O)c1c(C)noc1C)=C2`: -6.44%; `CCN1CC2(CCN(C(=O)C(C)Oc3ccc(F)cc3F)CC2)OC1=O` (stereo not given): 52.5%; `Cn1ccnc1CN1CCCCC1c1nc(-c2ccccc2)no1` (stereo not given): 30.4%. `CC(NC(=O)C1CCN(C(=O)C2CC2)CC1)c1nncn1C(C)C` (stereo not given): the INHIBITION is 44%. For `Cc1cccc(N2CCN(C(=O)c3c(C)nn(C)c3C)CC2)c1C` the value was 54.8%; for `Fc1ccc(CN2CCC(c3nccnc3-n3ccnc3)CC2)cc1`, 37%. For `Cc1cccc(CN2CCc3c(CNC(=O)CC#N)nn(C)c3C2)n1` the value was 44.2%.

`Cc1ccc(Oc2ncccc2C(=O)N(C)CC2OCCO2)c(C)c1`: the INHIBITION was -17.2%. On to `Cn1cc(NC(=O)C2CC(c3ccccc3)C2)ccc1=O` (stereo not given), for which the INHIBITION is given as -5.1%.

On to `Cc1cc(CN2C[C@@H]3CCCO[C@@H]3[C@H](N(C)C(C)C)C2)no1`, for which the INHIBITION is given as 71.6%. Next, `Cc1cnn(CC2CN(Cc3nc4ccccc4o3)CCO2)c1` (stereo not given): -61.4%; `Cc1n[nH]c(C)c1C1COCCN1C(=O)c1ccc2c(c1)CCO2` (stereo not given): 32.125%. For `NC(=O)c1cnc(NC2CC2)nc1CCNC(=O)Cc1ccccc1` the value was -50.3%. For `c1sc(C2CCCCC2)nc1CN1CCn2c(nnc2C2CC2)C1` the value was 38.8%; for `O=C(c1cnccn1)N1C[C@H]2CC[C@@H](C1)N(C(=O)CCc1ccsc1)C2`, -69.6%. As for `O=S(=O)(NCCCN1CCCC1)c1cc(F)cc(F)c1`, the INHIBITION came out at 71.3%.

For the compound `Cc1ccccc1CSc1nc(N)cc(N2CC[C@@H](O)C2)n1`, the INHIBITION is recorded as 42.1%.

As to `CCn1cc(CN2CCN(CC(O)c3ccc(C)cc3C)CC2)cn1` (stereo not given), the INHIBITION stood at 5.11%. For the compound `O=C(C1CCOCC1)N1CCCC1c1cncc(CN2CCCC2)n1` (stereo not given), the INHIBITION came out at 41.5%.

Consider `COCCN1C[C@@H]2CN(c3ncccn3)C[C@@H]2C1=O`, for which the INHIBITION worked out at -14.6%. Turning to `Cc1cnn(CC(=O)NCC2(O)CCCc3ccccc32)c1` (stereo not given), the INHIBITION was determined as 80.5%.

Take `O=C1Nc2ccccc2/C1=C1\CCCN1`: the INHIBITION was 43.4%. On to `CCc1nnc(CN(CC)C(=O)C2CC(=O)N(C(C)(C)C)C2)o1` (stereo not given), for which the INHIBITION is on record as 35.8%. For the compound `O=C(c1cc(C2CC2)no1)N1C[C@@H]2CC[C@H]1CN(Cc1ccccn1)C2`, the INHIBITION is 5.87%.
